The whole screen tested about 360,000 compounds, of which about 2,000 (0.56%) were called active. Not shown: some 2% with an inconclusive outcome. Rule as the data show it: active = activity change below about -65%; inconclusive = mostly about -30% to -63%; inactive = weaker than that. What follows is part of a selection rich in actives, with near analogues and random picks from the rest.
% is scaled to controls: 0 for no effect and ±100 for the full control effect.

Sequence of Homeobox protein SIX1 (Homo sapiens) + Protein phosphatase EYA2 (Homo sapiens) (O00167 whole entry, looked up): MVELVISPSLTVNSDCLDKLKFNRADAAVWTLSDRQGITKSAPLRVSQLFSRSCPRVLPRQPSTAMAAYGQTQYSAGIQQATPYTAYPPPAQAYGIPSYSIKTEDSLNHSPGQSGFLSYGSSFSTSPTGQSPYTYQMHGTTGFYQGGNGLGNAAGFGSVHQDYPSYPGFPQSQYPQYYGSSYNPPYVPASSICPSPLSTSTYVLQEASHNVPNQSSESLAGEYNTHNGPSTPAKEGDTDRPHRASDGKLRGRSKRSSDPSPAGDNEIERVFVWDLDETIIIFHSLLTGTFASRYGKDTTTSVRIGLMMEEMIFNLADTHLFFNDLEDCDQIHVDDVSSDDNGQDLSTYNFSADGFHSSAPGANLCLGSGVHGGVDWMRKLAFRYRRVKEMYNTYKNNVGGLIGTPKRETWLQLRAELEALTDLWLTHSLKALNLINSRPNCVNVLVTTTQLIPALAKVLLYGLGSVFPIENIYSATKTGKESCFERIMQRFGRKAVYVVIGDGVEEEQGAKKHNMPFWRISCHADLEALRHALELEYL
Sequence of Homeobox protein SIX1 (Homo sapiens) + Protein phosphatase EYA2 (Homo sapiens) (Q15475 whole entry, looked up): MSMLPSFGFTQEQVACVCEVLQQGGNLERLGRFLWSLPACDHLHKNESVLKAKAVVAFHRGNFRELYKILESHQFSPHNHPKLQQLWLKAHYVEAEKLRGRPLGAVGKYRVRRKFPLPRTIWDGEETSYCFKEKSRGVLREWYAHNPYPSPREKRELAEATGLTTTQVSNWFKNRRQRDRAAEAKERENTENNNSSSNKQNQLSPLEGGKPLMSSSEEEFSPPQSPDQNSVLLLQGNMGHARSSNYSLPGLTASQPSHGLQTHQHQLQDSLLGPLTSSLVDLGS

The target of this assay is Homeobox protein SIX1 (Homo sapiens) + Protein phosphatase EYA2 (Homo sapiens) (UniProt Q15475+O00167). As to the kind of experiment: qHTS Assay for Inhibitors of the Six1/Eya2 Interaction. Particulars: AlphaScreen GST-Six1/His-Eya2 binding, biochemical; stronger effect = lower value. In a few lines:
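Compounds are tested against tagged Six1 and Eya2 proteins bridged by glutathione donor and nickel acceptor beads; after a one-hour incubation at 37 °C without light, AlphaScreen emission is recorded.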
Take `CCC(C(=O)Nc1c(C)cccc1C)n1c(-c2cc(C)cs2)nc2ccccc21` (stereo not given): the activity change is 4.28% (inactive).
Under `NC(=O)C1CCN(C(=O)COc2cccc3cccnc23)CC1` stands 8.87% (inactive).
For the compound `Cc1cccc(N(C(=O)c2ccc(CN3CCOCC3)o2)C(C(=O)NC2CCCCC2)c2ccc(F)cc2)c1` (stereo not given), the activity change was 0% (inactive).
On to `O=C(Nc1ccccc1)Oc1cccc2cccnc12`, for which the activity change was -91.9% (active).
Under `O=C(CNC(=O)c1cccnc1)N/N=C/c1cc(Br)c(O)c(Br)c1` stands -6.06% (inactive); under `O=S(=O)(NCc1ccccc1)c1ccc(S(=O)(=O)N2CCCC2)cc1`, 0% (inactive).
On to `C/C(=N\Nc1cccc(C(=O)O)c1)c1ccc2c(c1)Nc1ccccc1S2`, for which the activity change is -18.9% (inactive).
Consider `COc1ccc(NC(=O)CCCNC(=O)Cn2cnc3sc4c(c3c2=O)CCCC4)cc1OC`, for which the activity change was -5.21% (inactive).
On to `Cn1cncc1COC(=O)c1ccc(Cl)cc1`, for which the activity change was -6.11% (inactive).
On to `CCC(NC(=O)c1ccccc1NC(=O)c1ccccc1)C(=O)NNC(=O)CSc1nc2ccccc2o1` (stereo not given), for which the activity change is -24.4% (inactive).
Turning to `Cc1cc(NC(=O)[C@H](C)NC(=O)c2ccco2)ccc1Br`, the activity change was 0.811% (inactive).
Take `CCC(c1nc2ccccc2[nH]1)n1c(=O)c(-c2cccs2)nc2ccccc21` (stereo not given): the activity change was 9.68% (inactive).
Take `CCOC(=O)[C@]12CCCC=C1N(CCC1=CCCCC1)C(=O)[C@H](CC(=O)N1CCCCC1)C2`: the activity change was -1.85% (inactive).
For the compound `CCOc1cc(N2CCOCC2)c(OCC)cc1NC(=O)COc1cccc2cccnc12`, the activity change was -66.8% (active).
On to `COC(=O)[C@@]12C[C@@H](CC(=O)NCCCCc3ccccc3)C(=O)N(Cc3ccccc3)C1=CCC(C)(C)C2`, for which the activity change was -3.62% (inactive).
Regarding `C[C@H]1CN([C@@H](C)CO)C(=O)CCCn2nncc2CO[C@@H]1CN(C)Cc1ccc(Oc2ccccc2)cc1`, the activity change is 13.9% (inactive).
On to `Cc1cc(C)c(S(=O)(=O)N(C)CC(=O)NCC2CCCO2)c(C)c1` (stereo not given), for which the activity change is 3.65% (inactive).
With `O=C(NCCc1ccccc1)/C(=C\c1ccc([N+](=O)[O-])cc1)NC(=O)c1ccccc1`, the activity change is 2.96% (inactive).
In the case of `CN1CCN(C(=O)c2ccc(NC(=O)c3ccc(Br)o3)cc2)CC1`, the activity change is 1.67% (inactive).
As to `COC(=O)C[C@@H]1C=C[C@@H](NC(=O)c2cccnc2)[C@@H](CO)O1`, the activity change was 13.6% (inactive).
Under `COc1ccccc1C(=O)NCC(=O)OCC(=O)NNC(=O)c1ccc(Br)cc1` stands -6.57% (inactive); under `Cc1cc(NC(=O)c2cccc(N3C(=O)CCC3=O)c2)no1`, -70.6% (active); under `CCOC(CNC(=O)C1CCN(S(=O)(=O)c2ccc3nc4c(c(C(=O)O)c3c2)CC(C)CC4)CC1)OCC` (stereo not given), -16.3% (inactive).
Under `COC(=O)c1scc(S(=O)(=O)C(C)(C)C)c1-n1cccc1` stands 5.88% (inactive); under `O=C(COC(=O)Cc1ccc(Br)cc1)Nc1c(F)c(F)c(F)c(F)c1F`, 1.31% (inactive); under `CN(Cc1ccccc1)C(=O)[C@@H]1CCCN1C(=O)[C@@H]1CCCN1C(=O)c1c(F)cccc1F`, 7.39% (inactive).
For `O=C(CCC(=O)N/N=C/c1ccc(Br)o1)N/N=C/c1ccc(Br)o1`, the activity change is 0.575% (inactive).
With `CC(=NNC(=S)N1CCCCCC1)c1ccccn1`, the activity change is -88.5% (active).
Under `CCOC(=O)c1ccc(N/C(=N/S(=O)(=O)c2ccccc2)c2ccccc2)cc1` stands -27.6% (inactive); under `CCOc1ccc(CN2CCN(Cc3ccon3)CC2CCO)cc1` (stereo not given), 5.89% (inactive).
In the case of `Cc1cccc(-n2cnc(C(=O)Nc3cccnc3)c2)n1`, the activity change was 26.5% (inactive).
Consider `CCOc1cccc(/C=N/N2C(=O)CSC2=S)c1O`, for which the activity change is -92.8% (active).
In the case of `O=C(Nc1ccc(Br)cc1)c1cc(S(=O)(=O)Nc2ccccn2)ccc1Cl`, the activity change is -3.31% (inactive).
Consider `O=C(CSc1nc2ccccc2o1)N1CCN(c2ccccc2)CC1`, for which the activity change is 0.782% (inactive).
Regarding `COc1ccc(/C=N/Nc2nc(-c3ccc(C)cc3)c(C#N)c(=O)[nH]2)cc1`, the activity change is 1.97% (inactive).
In the case of `Fc1ccccc1Cc1ccc(Cl)nn1`, the activity change was 4.04% (inactive).
As to `Oc1c(C(c2ccccn2)N2CCOCC2)ccc2cccnc12` (stereo not given), the activity change is -91.8% (active).
For the compound `CCN(CC(=O)NC1CCS(=O)(=O)C1)S(=O)(=O)c1ccccc1` (stereo not given), the activity change is 9.89% (inactive).
On to `CC(C)(C)C(=O)NCCCNc1ccc([N+](=O)[O-])cc1`, for which the activity change is -1.69% (inactive).
Under `COc1ccc(OC)c(CN2C(=O)CCC2(C)c2nnnn2Cc2ccccc2)c1` (stereo not given) stands 0.523% (inactive); under `Cc1ccc(S(=O)(=O)N2[C@@H](Cc3ccccc3)CO[C@H]2CC(=O)OCc2ccccc2)cc1`, -3.63% (inactive); under `CC1CN(C(=O)c2cccc(NS(=O)(=O)c3ccc(Br)cc3)c2)CC(C)O1` (stereo not given), -2.46% (inactive).
Take `COc1cccc(/C=N/Nc2ncc(C(F)(F)F)cc2Cl)c1O`: the activity change was -91.7% (active).
Take `S=C(Nc1cccnc1)Nc1ccccn1`: the activity change is 6.86% (inactive).
Under `COc1ccc(C(=O)/C=C/Nc2ccccn2)cc1` stands 3.99% (inactive); under `CC1CN(S(=O)(=O)c2cccc(C(F)(F)F)c2)CN1C(=O)N1CCOCC1` (stereo not given), -0.306% (inactive); under `NC(=S)NN=Cc1ccc(OC(=O)COc2cc(Cl)c(Cl)cc2Cl)cn1`, -93.5% (active).
For the compound `COc1ccc(/C=N/NC(=O)C2CC2)c(OC)c1OC`, the activity change is 3.31% (inactive).
Under `C=C1C(=O)OC2C1CCC(C)=CCCC1(C)OC21` (stereo not given) stands 10.7% (inactive); under `c1ccc(-c2nccc(-c3ccc(-n4cnc5ccccc54)cc3)n2)nc1`, -10.5% (inactive); under `COc1cc(/C=C/CO)cc(OC)c1O[C@@H]1O[C@H](CO)[C@@H](O)[C@H](O)[C@H]1O`, 5% (inactive).
For `CC(C)Sc1ncnc2c1cnn2-c1ccccc1`, the activity change was 16.7% (inactive).
Take `Cc1ccc(S(=O)(=O)N(C)c2ccc(OCC(=O)OCc3ccc(C#N)cc3)cc2)cc1`: the activity change was 5.43% (inactive).
Under `CCOc1ccc(C(CCc2ccccc2)NC(=O)c2ccc(OC)c(OC)c2)cc1OCC` (stereo not given) stands -5.59% (inactive); under `COc1ccc(Cc2nnc(SC)[nH]c2=O)cc1`, 0.132% (inactive).
For the compound `Cc1cc(F)ccc1S(=O)(=O)N1CCCOC1CNC(=O)C(=O)NCCC1=CCCCC1` (stereo not given), the activity change is 6.61% (inactive).
Turning to `CCCC[C@@H]1CN=C(N)N1CCc1cc(C(F)(F)F)cc(C(F)(F)F)c1`, the activity change is 16.6% (inactive).
As for `Cc1cccc(-n2cnc(C(=O)NNC(=S)Nc3ccccc3)c2)n1`, the activity change was -90.4% (active).
Under `Cc1c(Cl)c([N+](=O)[O-])nn1CCCC(=O)NC(C)c1ccccc1` (stereo not given) stands 7.3% (inactive).
In the case of `CCCc1c(-c2ccccc2F)ncn1Cc1ccccc1OC`, the activity change was -11.2% (inactive).
Consider `C[C@H]1COc2cc(N3CCSCC3)ccc2S(=O)(=O)N1`, for which the activity change was 3.55% (inactive).
As for `COc1ccc2c(c1)c(=Cc1ccc(N(C)C)cc1)c1cc(-c3ccccc3)[n+](C)n12`, the activity change is -69.4% (active).
Regarding `CC(C)(C)OC(=O)NCCCCCNC(=O)c1[nH]cnc1C(=O)Nc1nccs1`, the activity change is -76.4% (active).
In the case of `COc1ccc2c(c1)c(C(=O)N/N=C/c1cccs1)c(C)n2C`, the activity change is -4.11% (inactive).
Under `CCOC(=O)N1CCN(C(c2ccnc3ccccc23)c2nnnn2-c2c(C)cccc2C)CC1` (stereo not given) stands 18.3% (inactive); under `Cc1cc(OCCOc2cccc3cccnc23)c(C)cc1Cl`, -4.24% (inactive).
In the case of `C/C(=N/NC(=O)c1ccn(C)n1)c1ccncc1`, the activity change is 5.19% (inactive).
For the compound `CC1CCCCC1NC(=O)COc1ccc(C#N)cc1` (stereo not given), the activity change is -10.9% (inactive).
For `Cn1c(SCC(=O)Nc2ccc(Cl)cc2)nc(O)cc1=O`, the activity change is 7.12% (inactive).
Turning to `C/C(=N\Nc1ccc(Cl)nn1)c1ccccc1O`, the activity change is -71.4% (active).
On to `COc1ccc(C(=O)Nc2c(N)nc(SCC(=O)Nc3ccc(C(C)=O)cc3)[nH]c2=O)cc1`, for which the activity change was -14.2% (inactive).
In the case of `O=c1nc2s/c(=C\c3ccco3)c(=O)n2nc1Cc1ccccc1`, the activity change was -82.8% (active).
Consider `O=C1NC[C@H](Cc2ccc(O)cc2)N(C[C@@H]2CCCN2C[C@H](Cc2ccccc2)N2C[C@H](Cc3ccccc3)N(CC3CCCCC3)C(=O)C2=O)C1=O`, for which the activity change is 9.57% (inactive).
Under `O=C1CCC/C(=N\NC(=O)NC2CCCCC2)C1` stands 4.54% (inactive); under `Cc1cc(OC(=O)c2ccc(Cl)cc2)cc(=O)n1C`, -92.4% (active); under `CSCCC(C(=O)NC(C)(C)C)n1c(-c2ccccc2)nc2ccccc21` (stereo not given), 7.41% (inactive).
Regarding `COc1ccc(OC)c(/C=N/NC(=O)c2ccc[n+](CC(=O)c3ccccc3)c2)c1`, the activity change was -5.56% (inactive).
Regarding `Cc1cccn2c(=O)c3cc(C(=O)NCCN4CCOCC4)c(=N)n(Cc4cccnc4)c3nc12`, the activity change was -20.8% (inactive).
`S=C(NN=Cc1ccccn1)Nc1ccccn1`: the activity change was -91.9% (active).
Consider `O=S1(=O)CCN(Cc2ccccc2)CC1`, for which the activity change was -0.459% (inactive).

Source of the values: PubChem BioAssay AID651725 (National Center for Advancing Translational Sciences (NCATS), 2012).
